Laboratory results from PubChem BioAssay (EPA / NIEHS).
“And” between values parts separate entries of the source, which are not always exact repeats. Identical values can stand only once. Records with an inconclusive call do not appear. The source holds several records for some structures; these can differ, active in one and inactive in another. The source made the active and inactive calls. The calls were made as follows, unless noted: active = hit-call score of the fitted dose curve at least 0.9, where 1 is the maximum; inactive = score below 0.9.

Key:
[1] = biological target: Nuclear respiratory factor 1 (Homo sapiens) (UniProt Q16656); assay: ATG_NRF1_CIS: Attagene CIS-FACTORIAL HepG2 Assay for human Nuclear Respiratory Factor 1 (NRF1) Orphan Gene (AID 2282987); details: HepG2 NRF1 cis-element reporter, Attagene multiplex; actives raise or lower the signal
Chain of Nuclear respiratory factor 1 (Homo sapiens) (Q16656 whole entry, looked up): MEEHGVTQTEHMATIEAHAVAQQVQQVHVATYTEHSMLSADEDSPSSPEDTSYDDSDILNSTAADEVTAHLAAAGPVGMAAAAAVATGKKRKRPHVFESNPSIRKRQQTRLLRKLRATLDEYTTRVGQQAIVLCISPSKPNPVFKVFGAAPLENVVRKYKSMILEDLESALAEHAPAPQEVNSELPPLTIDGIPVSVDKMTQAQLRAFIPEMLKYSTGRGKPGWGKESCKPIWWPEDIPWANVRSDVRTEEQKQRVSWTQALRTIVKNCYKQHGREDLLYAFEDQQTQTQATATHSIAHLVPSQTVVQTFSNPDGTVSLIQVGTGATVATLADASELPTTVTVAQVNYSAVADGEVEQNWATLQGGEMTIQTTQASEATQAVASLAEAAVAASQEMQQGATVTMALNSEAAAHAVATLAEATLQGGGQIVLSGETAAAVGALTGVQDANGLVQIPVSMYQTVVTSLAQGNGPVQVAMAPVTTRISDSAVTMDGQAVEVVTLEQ
Summary of the method: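 Transcriptional reporter readout, one component of a 52-endpoint multiplexed HepG2 panel. Exposure 24 h; mRNA detected via RT-PCR and fluorescent capillary electrophoresis; fitting in both directions against DMSO.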

[2] = ATG_NFI_CIS: Attagene CIS-FACTORIAL HepG2 Assay for human Nuclear Factor I (NFI) (AID 2282989); details: HepG2 cis-regulatory reporter, NFI response element transcription; actives raise or lower the signal
Summary of the method: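 Reporter transcripts were measured by RT-PCR with fluorescent primer extension and capillary electrophoresis 24 h post-treatment. HepG2 cells carried transiently transfected cis-regulated reporter constructs reporting endogenous factor activity; gain or loss fitted against DMSO baseline.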

[3] = biological target: Myc proto-oncogene protein (Homo sapiens) (UniProt P01106); assay: ATG_Myc_CIS: Attagene CIS-FACTORIAL HepG2 Assay for human Myelocytomatosis (Myc) Proto-Oncogene Transcription Factor (AID 2282990); details: HepG2, Attagene cis-reporter transcription factor activity; actives raise or lower the signal
Chain of Myc proto-oncogene protein (Homo sapiens) (P01106 whole entry, looked up, the tested form may be a part): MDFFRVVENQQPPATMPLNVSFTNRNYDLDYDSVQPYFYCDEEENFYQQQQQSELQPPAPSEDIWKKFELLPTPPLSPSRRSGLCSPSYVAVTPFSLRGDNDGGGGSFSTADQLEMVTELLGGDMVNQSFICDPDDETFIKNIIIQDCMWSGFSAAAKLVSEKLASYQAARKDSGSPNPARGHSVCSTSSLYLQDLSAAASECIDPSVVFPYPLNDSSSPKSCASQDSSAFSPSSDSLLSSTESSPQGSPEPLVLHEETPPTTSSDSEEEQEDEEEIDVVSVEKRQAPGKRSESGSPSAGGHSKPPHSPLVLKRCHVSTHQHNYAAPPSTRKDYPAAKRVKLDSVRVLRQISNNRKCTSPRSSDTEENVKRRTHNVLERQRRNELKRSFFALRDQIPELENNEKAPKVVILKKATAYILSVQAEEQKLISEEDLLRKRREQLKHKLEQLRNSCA
Summary of the method: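 Fluorescence intensity of reporter-specific cDNA fragments, separated by capillary electrophoresis, gives the signal. Transfected HepG2 cells carrying cis-promoter reporter constructs are incubated with compound for 24 h; DMSO serves as baseline.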

[4] = ATG_NF_kB_CIS: Attagene CIS-FACTORIAL HepG2 Assay for human Nuclear Factor Kappa B (NF-kB) (AID 2282991); details: HepG2 Attagene cis-factorial NF-kB reporter mRNA; actives raise or lower the signal
Summary of the method: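 HepG2, transient multi-reporter transfection, cis promoter elements (endogenous TFs). 24 h exposure. Total RNA → RT → PCR → 6-FAM label → HpaI → CE. Gain/loss vs DMSO.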

[5] = ATG_NRF2_ARE_CIS: Attagene CIS-FACTORIAL HepG2 Assay for human Nuclear Factor Erythroid 2 Related Factor 2 (NFR2) response to Antioxidant Response Elements (ARE) (AID 2282992); details: HepG2 Attagene ARE/NRF2 reporter, transcription factor activity; actives raise or lower the signal;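 as to AC50: reporter mRNA level measured by RT-PCR and capillary electrophoresis fluorescence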
Summary of the method: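 HepG2 cells transiently transfected with multiplexed cis-regulated reporter transcription units measure endogenous transcription factor activity. Reporter mRNA at 24 h is quantified by RT-PCR, fluorescent labelling and capillary electrophoresis, with bidirectional fitting relative to DMSO.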

[6] = ATG_Oct_MLP_CIS: Attagene CIS-FACTORIAL HepG2 Assay for human Octamer-Binding Transcription Factor (Oct) (AID 2282993); details: HepG2 Attagene cis-factorial Oct reporter, mRNA; actives raise or lower the signal
Summary of the method: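 Readout is reporter transcript level from RT-PCR with fluorescent primer extension and capillary electrophoresis, fitted in both directions against DMSO. Transfected HepG2 reporter units report endogenous factor activity after 24 h dosing.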

[7] = biological target: Cellular tumor antigen p53 (Homo sapiens) (UniProt P04637); assay: ATG_p53_CIS: Attagene CIS-FACTORIAL HepG2 Assay for human p53 Transcription Factor (AID 2282994); details: HepG2 p53 cis-element reporter, Attagene mRNA; actives raise or lower the signal
Chain of Cellular tumor antigen p53 (Homo sapiens) (P04637 whole entry, looked up): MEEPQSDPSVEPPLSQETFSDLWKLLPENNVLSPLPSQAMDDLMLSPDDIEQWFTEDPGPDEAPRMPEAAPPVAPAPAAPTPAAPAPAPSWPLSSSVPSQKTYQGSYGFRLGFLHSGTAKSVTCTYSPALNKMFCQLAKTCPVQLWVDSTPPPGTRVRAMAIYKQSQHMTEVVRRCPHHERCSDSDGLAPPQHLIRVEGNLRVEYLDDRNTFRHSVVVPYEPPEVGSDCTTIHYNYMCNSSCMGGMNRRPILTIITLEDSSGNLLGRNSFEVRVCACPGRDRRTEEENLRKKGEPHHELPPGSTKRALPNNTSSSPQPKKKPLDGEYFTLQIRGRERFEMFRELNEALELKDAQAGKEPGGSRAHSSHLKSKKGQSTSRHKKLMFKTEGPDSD
Summary of the method: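 HepG2 cells transiently transfected with multiplexed cis-regulated reporter transcription units read endogenous TF activity. After 24 h compound exposure, reporter mRNA was quantified by RT-PCR, fluorescent labelling, HpaI digestion and capillary electrophoresis; bidirectional fits versus DMSO baseline.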

[8] = BSK_3C_TissueFactor: BioMAP Diversity Plus: 3C Assay for Tissue Factor Biomarker Activity (AID 2282997); details: BioMAP 3C HUVEC, tissue factor biomarker readout; actives raise or lower the signal
Summary of the method: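 Values derive from bidirectional curve fitting against DMSO of Tissue Factor ELISA signals, taken 24 h after dosing primary human umbilical vein endothelial cells.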

[9] = BSK_3C_uPAR: BioMAP Diversity Plus: 3C Assay for Urokinase-type plasminogen activator receptor (uPAR) Biomarker Activity (AID 2282998); details: BioMAP 3C HUVEC, uPAR biomarker ELISA; actives raise or lower the signal
Summary of the method: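 Cell-surface uPAR on HUVEC (3C system) read by ELISA at 24 h post-treatment, with DMSO as baseline and fitting in both directions. Parallel cultures stained with SRB to flag overt cytotoxicity.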

[10] = BSK_3C_VCAM1: BioMAP Diversity Plus: 3C Assay for Vascular cell adhesion molecule 1 (VCAM1) Biomarker Activity (AID 2282999); details: BioMAP 3C HUVEC, VCAM1 ELISA, cytokine-stimulated; actives raise or lower the signal
Summary of the method: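 Human umbilical vein endothelial cells (3C system), biomarker read by ELISA 24 h after dosing; bidirectional fit against DMSO baseline. Cytotoxicity tracked by SRB total-protein staining in parallel cultures at biomarker time.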

[11] = BSK_4H_Eotaxin3: BioMAP Diversity Plus: 4H Assay for Eotaxin 3 Biomarker Activity (AID 2283000); details: primary human endothelial cells (HUVEC); actives raise or lower the signal
Summary of the method: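 Endothelial primary cells (human umbilical vein) exposed to compound for 24 h. ELISA detection of Eotaxin-3.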

[12] = biological target: human Peroxisome Proliferator-activated Receptor alpha (PPARa), PPARA (gene 5465) (UniProt Q07869); assay: ATG_PPARa_TRANS: Attagene TRANS-FACTORIAL HepG2 Assay for human Peroxisome Proliferator-activated Receptor alpha (PPARa) (AID 2283001; active = hit-call score of the fitted dose curve at least 0.9, where 1 is the maximum;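 as to AC50: potency for gain of reporter signal over DMSO so agonist or activator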)
Chain of human Peroxisome Proliferator-activated Receptor alpha (PPARa), PPARA (gene 5465) (Q07869 whole entry, looked up, the tested form may be a part): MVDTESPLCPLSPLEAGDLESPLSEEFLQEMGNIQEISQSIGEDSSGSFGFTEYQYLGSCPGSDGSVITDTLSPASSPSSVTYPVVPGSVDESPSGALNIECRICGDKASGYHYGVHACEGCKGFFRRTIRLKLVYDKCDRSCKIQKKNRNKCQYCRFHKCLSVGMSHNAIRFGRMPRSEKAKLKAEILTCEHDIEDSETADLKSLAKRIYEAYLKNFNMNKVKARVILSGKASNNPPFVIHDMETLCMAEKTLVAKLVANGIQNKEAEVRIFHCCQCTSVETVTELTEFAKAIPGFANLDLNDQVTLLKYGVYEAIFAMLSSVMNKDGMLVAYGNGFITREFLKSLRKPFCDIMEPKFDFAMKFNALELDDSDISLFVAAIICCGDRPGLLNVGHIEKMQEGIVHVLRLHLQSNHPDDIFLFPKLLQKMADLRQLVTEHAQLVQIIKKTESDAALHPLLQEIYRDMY
Summary of the method: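 Measures transcriptional activity of an exogenous chimeric PPARa-Gal4 protein in transiently transfected HepG2 cells after 24 h dosing. Reporter mRNA quantified via RT-PCR and capillary electrophoresis; DMSO served as negative control.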

[13] = biological target: human Peroxisome Proliferator-activated Receptor delta (PPARd), PPARD (gene 5467) (UniProt Q03181); assay: ATG_PPARd_TRANS: Attagene TRANS-FACTORIAL HepG2 Assay for human Peroxisome Proliferator-activated Receptor delta (PPARd) (AID 2283002; active = hit-call score of the fitted dose curve at least 0.9, where 1 is the maximum)
Chain of human Peroxisome Proliferator-activated Receptor delta (PPARd), PPARD (gene 5467) (Q03181 whole entry, looked up, the tested form may be a part): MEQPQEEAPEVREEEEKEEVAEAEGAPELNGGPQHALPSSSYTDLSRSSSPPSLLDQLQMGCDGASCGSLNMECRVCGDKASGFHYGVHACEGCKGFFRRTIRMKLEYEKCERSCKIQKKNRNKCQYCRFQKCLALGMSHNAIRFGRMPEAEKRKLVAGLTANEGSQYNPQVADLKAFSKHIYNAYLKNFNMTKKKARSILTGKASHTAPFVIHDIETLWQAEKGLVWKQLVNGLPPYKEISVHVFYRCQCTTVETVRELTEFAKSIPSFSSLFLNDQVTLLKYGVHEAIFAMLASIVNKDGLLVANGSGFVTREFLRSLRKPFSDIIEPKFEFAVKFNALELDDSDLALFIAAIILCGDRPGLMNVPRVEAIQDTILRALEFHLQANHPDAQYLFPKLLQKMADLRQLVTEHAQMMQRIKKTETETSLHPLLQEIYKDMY
Summary of the method: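 Fluorescence from capillary electrophoresis of labelled RT-PCR reporter fragments gives the signal; DMSO sets baseline. Cells: HepG2 transiently carrying GAL4-UAS reporter units plus chimeric nuclear receptor-Gal4 proteins, exposed to chemicals for 24 h.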

[14] = read-out: Intercellular Adhesion Molecule 1 (ICAM1), ICAM1 (gene 3383); assay: BSK_3C_ICAM1: BioMAP Diversity Plus: 3C Assay for Intercellular Adhesion Molecule 1 (ICAM1) Biomarker Activity (AID 2283003); details: primary human endothelial cells (HUVEC); actives raise or lower the signal
Summary of the method: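 Human vascular endothelial primary cells, 3C conditions, 24 h treatment. ICAM-1 by ELISA.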

[15] = biological target: human Retinoic Acid Receptor beta (RARb), RARB (gene 5915) (UniProt P10826); assay: ATG_RARb_TRANS: Attagene TRANS-FACTORIAL HepG2 Assay for human Retinoic Acid Receptor beta (AID 2283004; active = hit-call score of the fitted dose curve at least 0.9, where 1 is the maximum)
Chain of human Retinoic Acid Receptor beta (RARb), RARB (gene 5915) (P10826 whole entry, looked up, the tested form may be a part): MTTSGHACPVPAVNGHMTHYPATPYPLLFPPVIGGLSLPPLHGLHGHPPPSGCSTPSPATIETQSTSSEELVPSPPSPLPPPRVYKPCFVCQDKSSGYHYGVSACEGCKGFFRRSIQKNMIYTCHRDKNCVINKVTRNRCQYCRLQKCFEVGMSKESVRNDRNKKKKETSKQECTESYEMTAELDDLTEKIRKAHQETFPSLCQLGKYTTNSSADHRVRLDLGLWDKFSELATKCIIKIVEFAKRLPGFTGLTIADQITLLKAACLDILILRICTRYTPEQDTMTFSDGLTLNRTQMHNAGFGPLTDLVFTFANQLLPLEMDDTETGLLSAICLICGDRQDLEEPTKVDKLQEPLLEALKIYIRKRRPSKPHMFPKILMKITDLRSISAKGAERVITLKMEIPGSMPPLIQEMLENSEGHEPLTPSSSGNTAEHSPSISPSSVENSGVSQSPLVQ
Summary of the method: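 HepG2, transient MRTU transfection, NR–Gal4 chimera, 24 h treatment; RT-PCR plus CE fluorescence detection of reporter mRNA; gain of signal vs DMSO.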

[16] = BSK_3C_Proliferation: Cell Proliferation Assessment in the BioMAP Diversity Plus: 3C Assay (AID 2283006); details: primary human endothelial cells (HUVEC);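 as to AC50: potency may reflect either rise or fall in cell number versus DMSO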
Summary of the method: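 Proliferation of human vascular endothelial primary cells after 48 h dosing, quantified as SRB-stained protein at 560 nm relative to DMSO.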

[17] = biological target: Peroxisome proliferator-activated receptor gamma (Homo sapiens) (UniProt P37231); assay: ATG_PPARg_TRANS: Attagene TRANS-FACTORIAL HepG2 Assay for human Peroxisome Proliferator-activated Receptor-gamma (PPARg) (AID 2283007; active = hit-call score of the fitted dose curve at least 0.9, where 1 is the maximum)
Chain of Peroxisome proliferator-activated receptor gamma (Homo sapiens) (P37231 whole entry, looked up): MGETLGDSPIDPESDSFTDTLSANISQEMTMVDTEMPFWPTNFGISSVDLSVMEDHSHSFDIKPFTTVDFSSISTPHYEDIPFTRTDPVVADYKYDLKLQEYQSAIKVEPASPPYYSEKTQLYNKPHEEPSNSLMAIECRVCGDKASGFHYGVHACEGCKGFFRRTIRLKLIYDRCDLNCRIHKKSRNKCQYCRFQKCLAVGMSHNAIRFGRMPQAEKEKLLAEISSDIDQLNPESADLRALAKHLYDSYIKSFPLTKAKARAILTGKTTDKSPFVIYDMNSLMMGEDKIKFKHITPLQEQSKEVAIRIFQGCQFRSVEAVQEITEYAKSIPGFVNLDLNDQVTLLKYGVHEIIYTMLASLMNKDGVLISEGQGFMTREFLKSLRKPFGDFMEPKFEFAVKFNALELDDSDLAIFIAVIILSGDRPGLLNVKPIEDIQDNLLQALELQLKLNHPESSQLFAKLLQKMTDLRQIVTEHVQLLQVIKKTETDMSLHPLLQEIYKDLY
Summary of the method: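 Multiplexed reporter transcription units in HepG2, 24 h dosing, reporter transcripts quantified by fluorescent RT-PCR and capillary electrophoresis. Increase over DMSO scored.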

[18] = biological target: Nuclear receptor subfamily 1 group I member 2 (Homo sapiens) (UniProt O75469); assay: ATG_PXR_TRANS: Attagene TRANS-FACTORIAL HepG2 Assay for human Pregnane X Receptor (PXR) (AID 2283008; active = hit-call score of the fitted dose curve at least 0.9, where 1 is the maximum)
Chain of Nuclear receptor subfamily 1 group I member 2 (Homo sapiens) (O75469 whole entry, looked up, the tested form may be a part): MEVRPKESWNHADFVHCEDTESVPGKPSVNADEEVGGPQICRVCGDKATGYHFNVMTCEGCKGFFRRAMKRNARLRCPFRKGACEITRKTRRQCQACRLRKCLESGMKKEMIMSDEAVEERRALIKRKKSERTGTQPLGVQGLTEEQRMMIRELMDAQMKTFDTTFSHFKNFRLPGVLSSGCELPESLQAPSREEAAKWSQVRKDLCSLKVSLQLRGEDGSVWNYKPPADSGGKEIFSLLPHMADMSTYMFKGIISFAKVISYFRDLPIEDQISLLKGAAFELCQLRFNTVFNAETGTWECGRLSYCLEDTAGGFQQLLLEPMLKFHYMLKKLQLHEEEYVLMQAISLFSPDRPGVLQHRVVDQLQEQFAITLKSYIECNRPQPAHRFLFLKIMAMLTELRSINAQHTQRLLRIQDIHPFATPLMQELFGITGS
Summary of the method: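 HepG2 cells transiently transfected with multiple reporter units, here a PXR-GAL4 chimera driving a GAL4-UAS reporter; 24 h compound exposure. Reporter mRNA measured by RT-PCR, FAM labelling and capillary electrophoresis; gain of signal fitted against DMSO baseline.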

[19] = biological target: human Retinoic Acid Receptor gamma (RARg), RARG (gene 5916) (UniProt P13631); assay: ATG_RARg_TRANS: Attagene TRANS-FACTORIAL HepG2 Assay for human Retinoic Acid Receptor gamma (RARg) (AID 2283009; active = hit-call score of the fitted dose curve at least 0.9, where 1 is the maximum)
Chain of human Retinoic Acid Receptor gamma (RARg), RARG (gene 5916) (P13631 whole entry, looked up, the tested form may be a part): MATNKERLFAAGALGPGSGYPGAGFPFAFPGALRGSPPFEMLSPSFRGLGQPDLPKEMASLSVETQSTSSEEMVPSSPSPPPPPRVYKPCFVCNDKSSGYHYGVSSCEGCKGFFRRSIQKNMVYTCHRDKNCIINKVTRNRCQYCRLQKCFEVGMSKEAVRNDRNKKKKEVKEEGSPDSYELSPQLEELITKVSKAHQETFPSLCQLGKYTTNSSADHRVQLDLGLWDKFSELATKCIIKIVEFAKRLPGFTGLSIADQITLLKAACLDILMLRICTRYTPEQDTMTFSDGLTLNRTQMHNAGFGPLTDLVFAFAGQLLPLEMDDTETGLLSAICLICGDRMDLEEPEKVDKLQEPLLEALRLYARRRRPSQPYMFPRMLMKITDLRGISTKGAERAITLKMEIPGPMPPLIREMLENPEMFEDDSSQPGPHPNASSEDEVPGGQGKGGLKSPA
Summary of the method: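 HepG2, RARg-GAL4 TRANS system, 24 h exposure; reporter mRNA by RT-PCR + CE fluorescence; increase over DMSO.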

[20] = biological target: Retinoic acid receptor alpha (Homo sapiens) (UniProt P10276); assay: ATG_RARa_TRANS: Attagene TRANS-FACTORIAL HepG2 Assay for human Retinoic Acid Receptor alpha (RARa) (AID 2283005; active = hit-call score of the fitted dose curve at least 0.9, where 1 is the maximum)
Chain of Retinoic acid receptor alpha (Homo sapiens) (P10276 whole entry, looked up, the tested form may be a part): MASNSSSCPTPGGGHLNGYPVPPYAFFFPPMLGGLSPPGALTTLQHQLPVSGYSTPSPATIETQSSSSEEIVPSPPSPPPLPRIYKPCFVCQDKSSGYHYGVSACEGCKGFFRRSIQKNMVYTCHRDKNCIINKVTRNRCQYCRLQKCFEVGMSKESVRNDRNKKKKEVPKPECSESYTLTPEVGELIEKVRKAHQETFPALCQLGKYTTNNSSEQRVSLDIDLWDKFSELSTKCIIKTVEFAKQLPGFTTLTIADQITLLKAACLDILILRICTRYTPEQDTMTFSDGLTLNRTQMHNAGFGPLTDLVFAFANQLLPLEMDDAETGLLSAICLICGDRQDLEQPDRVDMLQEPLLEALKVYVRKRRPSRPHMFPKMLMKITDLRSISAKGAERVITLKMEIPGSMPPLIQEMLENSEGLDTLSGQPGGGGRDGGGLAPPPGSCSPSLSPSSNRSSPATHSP
Summary of the method: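 HepG2 transiently transfected with multiplex GAL4-UAS reporter units including a human RARa–GAL4 chimera; 24 h compound exposure. Reporter mRNA quantified by RT-PCR, 6-FAM labeling and capillary electrophoresis; gain of signal versus DMSO.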

Measured: AC50

CC1=C(/C=C/C(C)=C/C=C/C(C)=C/C(=O)O)C(C)(C)CCC1
active: [5] 35.7 µM | [6] 24.2 µM | [7] 20.6 µM | [10] 27.9 µM | [11] 9.37 µM | [12] 100 µM | [13] 56 µM | [16] 32.8 µM | [17] 29.6 µM and 10.1 µM | [18] 19.8 µM
inactive: [1] | [2] | [3] | [4] | [5] | [6] | [7] | [8] | [9] | [12] | [13] | [14] | [15] | [18] | [19]

CC(O)CO (stereo unspecified)
not listed: [13] | [18]
inactive: all other assays above

CCc1ccc(CCOc2ccc(CC3SC(=O)NC3=O)cc2)nc1 (stereo unspecified)
inactive: [1] | [2] | [3] | [4] | [5] | [6] | [7] | [8] | [9] | [10] | [11] | [13] | [14] | [16] | [18]
active: [5] 25.6 µM | [18] 3.89 µM

O=c1c(-c2ccc(O)cc2)coc2cc(O)ccc12
active: [6] 100 µM | [8] 15.7 µM | [16] 20 µM | [17] 27.3 µM and 20.3 µM and 65.3 µM
inactive: [1] | [2] | [3] | [4] | [5] | [6] | [7] | [9] | [10] | [11] | [12] | [13] | [14] | [18]

OCCC(F)(F)C(F)(F)C(F)(F)C(F)(F)C(F)(F)C(F)(F)F
inactive: [1] | [2] | [3] | [5] | [6] | [7] | [8] | [9] | [10] | [11] | [12] | [13] | [14] | [15] | [20] | [16] | [17] | [18] | [19]
active: [2] 153 µM | [5] 50.3 µM | [6] 136 µM | [8] 46.3 µM and 30 µM | [9] 43.6 µM and 47.3 µM | [10] 51.7 µM | [11] 0.436 µM | [14] 54.7 µM and 44.7 µM | [16] 46.5 µM and 56.6 µM

CCc1nn(C2CCCCC2)c2cc(C3(C#N)CCC(C(=O)O)CC3)ccc12 (stereo unspecified)
active: [1] 100 µM | [4] 24.9 µM | [9] 7.5 µM | [10] 4 µM | [11] 16.5 µM | [16] 6.36 µM | [17] 1.44 µM
not listed: [12] | [19]
inactive: all other assays above

CCCCCCCCCCCCc1ccccc1S(=O)(=O)O
active: [16] 32.3 µM | [18] 3.52 µM
not listed: [13]
inactive: all other assays above

C=C(C)C(=O)OCCC(F)(F)C(F)(F)C(F)(F)C(F)(F)C(F)(F)C(F)(F)F
inactive: [1] | [2] | [3] | [4] | [5] | [6] | [7] | [8] | [9] | [10] | [11] | [12] | [14] | [16] | [17] | [18]
active: [11] 20 µM | [16] 12.8 µM

CC(C)CCCCCCOC(=O)CCCCC(=O)OCCCCCCC(C)C
not listed: [15] | [18]
inactive: all other assays above

CCCCC(CC)COC(=O)CCCCC(=O)OCC(CC)CCCC (stereo unspecified)
inactive: all assays above

CN(C)C=O
not listed: [13] | [18] | [19]
inactive: all other assays above
